This is part of a sample that, as a whole, favours compounds with a hit. Of some 83,000 tested, about 20% had one in any assay.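 The test compound was applied at a single concentration to cells in 96-well plates for 48 hours, and percent growth was recorded.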 Unmarked numbers belong to inactive results. Activity calls are given as the source filed them. Rule for the calls: active = growth percent below 10; inactive = the rest.
Tests used:
Assay in all cases: NCI-60 one-dose screen, 48 h (100 = growth as untreated, 0 = no growth, -100 = all killed)
Conditions in all cases: 10 µM unless noted
[1] = system: SK-MEL-2 melanoma
[2] = system: EKVX NSCLC
[3] = system: SN12C renal
[4] = system: UO-31 renal
[5] = system: TK-10 renal
[6] = system: ACHN renal
[7] = system: CAKI-1 renal
[8] = system: A498 renal
[9] = system: CCRF-CEM leukemia
[10] = system: MOLT-4 leukemia

| SMILES | growth [1] | growth [2] | growth [3] | growth [4] | growth [5] | growth [6] | growth [7] | growth [8] | growth [9] | growth [10] |
| --- | --- | --- | --- | --- | --- | --- | --- | --- | --- | --- |
| c1cc(-c2nnc(SSc3ncnc4nc[nH]c34)o2)ccn1 | 15.9% | 82.3% | 55.8% | 30% | 17% | 45% | -6.89% (active) | 63% | 21.8% | 18% |
| NCCCNc1nc2ccccc2c2c(=O)c3cccc(F)c3sc12 | 94.6% | 60.4% | 43.4% | 16.4% | 54.2% | 8.21% (active) | 1.7% (active) | 29.4% | 9.26% (active) | -14.7% (active) |
| O=C(Nn1c(NCC(=O)N2c3ccccc3Sc3ccccc32)nnc1-c1ccc(O)cc1)c1ccccc1 | 101% | 103% | 90.9% | 91.1% | 104% | 98.8% | 101% | 100% | -2.21% (active) | 125% |
| C#C[C@]1(O)CC[C@H]2[C@@H]3CC=C4c5sc(Nc6cc(F)ccc6F)nc5CC[C@]4(C)[C@H]3CC[C@@]21C | -6.68% (active) | 23.9% | -43.1% (active) | -98.3% (active) | 18.5% | -68.2% (active) | -31.5% (active) | -13.4% (active) | 4.58% (active) | 6.12% (active) |
| Cc1ccc(C(=O)N/N=C/c2cccc([N+](=O)[O-])c2)cn1 | 111% | 104% | 105% | 76.6% | 118% | 107% | 87.1% | 84.9% | 96.7% | 92.1% |
| CCOC(=O)c1c(C)oc2ncnc(N3CCN(C(=O)COc4ccc(C(C)(C)C)cc4)CC3)c12 | 93.7% | 74% | 82.7% | 48% | 94.1% | 85.9% | 84.3% | 82% | 76.2% | 59.1% |
| CN1C(=O)N(C)C2Nn3c(s/c(=C\c4ccccc4)c3=O)=NC21 (stereo not given) | 109% | 96.5% | 95.6% | 81.8% | 115% | 97.8% | 82.7% | 68% | 99.5% | 109% |
| CCOC(=O)/C(C#N)=C\Nc1ccc2ncnc(Nc3ccc(Cl)cc3Cl)c2c1 | 110% | 41.7% | 89.5% | 42% | 44.2% | 62.9% | 39% | 48.7% | 70.9% | 58.8% |
| COc1ccc2c(c1)nc(NNC(=O)c1cnccn1)c1cccn12 | 64.8% | 22.2% | 35.4% | 4.76% (active) | 31.1% | 7.83% (active) | 21.3% | 49.2% | 11.7% | 5.36% (active) |
| C=C1CC[C@@]2(C#N)[C@H]3[C@H](CC[C@@H]2C)[C@@H](C)C[C@@H](CC(C)(C)C#N)[C@H]13 | 61.3% | 32.9% | 60.7% | 14% | 50.6% | 28% | 19% | 51.1% | 22% | 29.3% |
| COc1nc2ccccc2cc1-c1nc2c(cnn2-c2ccc(Br)cc2)c(=O)[nH]1 | 24.3% | 42.4% | 33.2% | 27.1% | 40.6% | 35.4% | 29.4% | 8.46% (active) | 13.7% | 47.7% |
| COc1cc2cc(Oc3ccc(NC(=O)Nc4ccc(Cl)c(Cl)c4)cc3)c(C)nc2cc1OCCN1CCOCC1 | 107% | 66.4% | 91.5% | 83.9% | 124% | 93.4% | 87.5% | 72.8% | 65% | 62.7% |
| COc1ccc(C(=O)n2nc(-c3ccccc3)nc2N)cc1OC | 103% | 88.2% | 90.5% | 70.5% | 112% | 82.4% | 84.3% | 83.7% | 86.8% | 87.8% |
| C/C(=N/NC(N)=S)c1sc(Nc2cccc(Cl)c2)nc1C | 86.6% | 74.1% | 76.1% | 35.7% | 86.7% | 80.5% | 63.8% | 81.4% | 82.4% | 50% |
| COc1ccc2c(c1)c(-c1ccc(-c3cn(C)c4ccc(OC)cc34)o1)cn2C | 45% | 46.1% | 75.8% | -8.28% (active) | 83.3% | 36.3% | 37.2% | 85.3% | 61.8% | 63.5% |
| COc1ccc(C(=O)C[C@]2(O)C(=O)Nc3c(Cl)ccc(Cl)c32)cc1 | 37.5% | 51.2% | 39.8% | 46.8% | 71.6% | 44.5% | 32.3% | -23.6% (active) | 15.8% | 34.1% |
| COc1ccc([C@H]2c3cc(OC)c(OC)cc3C=C(C=O)C2CO)cc1OC (stereo not given in full) | 20.8% | 91.2% | 68% | 68.4% | 73.4% | 57.8% | 52.4% | 104% | 56.4% | 49.5% |
| Cc1ccc2sc3c(NCCN)nc4ccccc4c3c(=O)c2c1 | 105% | 88% | 69.3% | 50.6% | 96.2% | 66.4% | 42.7% | 61.6% | 32.8% | 49% |
| COc1ccc(/C=C/c2c(C(=O)/C=C/c3ccc(Cl)cc3)c(C)nc3ccccc23)cc1 | 45.7% | 47.9% | 17.2% | -21.3% (active) | 56.2% | 13.5% | 29.5% | 39.6% | 5.29% (active) | 4.01% (active) |
| COc1ccc(C(=O)/C=C/c2sc(Cl)nc2Cl)cc1 | 39.8% | 65.2% | 18% | 51.9% | 104% | -44.5% (active) | 27.4% | 93.2% | 12.3% | 11.6% |
| COc1cc(/C=C/C(=O)/C=C/c2cc(OC)c3c(c2OC)OCO3)c(OC)c2c1OCO2 | 28.1% | 87.7% | 30.4% | 57.3% | 12.9% | 25.5% | 29.7% | 43% | 26.5% | 18.7% |
| N#Cc1c(-c2ccc(Cl)cc2)nc2c(c(-c3ccccc3)nn2-c2ccccc2)c1-c1ccc(O)cc1 | 74.5% | 67.8% | -18.4% (active) | 30.5% | 17.2% | 56% | 40.2% | 79.3% | 27% | 24.3% |
| COc1cccc(Oc2ccccc2NC(=O)CNC(=O)c2cccc3ccccc23)c1 | 30% [5 µM] | 35.3% [5 µM] | 31.4% [5 µM] | 39.8% [5 µM] | 58.5% [5 µM] | 33.7% [5 µM] | 23.8% [5 µM] | -16.3% [5 µM] (active) | 15.4% [5 µM] | 12.3% [5 µM] |
| O=c1[nH]c2c(ccc3cnccc32)c2c1CCC2 | -15.9% (active) | -13.5% (active) | 7.16% (active) | -11.5% (active) | -5.65% (active) | 6.67% (active) | -19.9% (active) | -51.5% (active) | -22.3% (active) | 15.9% |
| CN(C)c1ccc(/C=N\Nc2cc(=O)[nH]c3ccc(Cl)cc23)cc1 | 91.2% | 85.7% | 104% | 67.9% | 127% | 95.2% | 90.9% | 123% | 95.4% | 87.1% |
